Source: PubChem BioAssay (NCI)
The panel holds about 83,000 compounds, 20% with a hit somewhere; the sample as a whole holds those more often.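 Values shown are percent growth following 48 h exposure of cells in 96-well plates to a single concentration of compound; below 10 was considered active.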 A number with no mark means an inactive call. The source made the active and inactive calls.

How the values were obtained:
Assay in all cases: NCI-60 one-dose screen, 48 h (100 = growth as untreated, 0 = no growth, -100 = all killed)
Details in all cases: 10 µM unless noted
T-47D breast = test system: T-47D breast
BT-549 breast = test system: BT-549 breast
MDA-MB-435 melanoma = test system: MDA-MB-435 melanoma
SW-620 colon = test system: SW-620 colon
MCF7 breast = test system: MCF7 breast
HCT-116 colon = test system: HCT-116 colon
HCC-2998 colon = test system: HCC-2998 colon
KM12 colon = test system: KM12 colon

C[C@H]1[C@H](C)CC[C@]2(CO)CC[C@]3(C)C(=CC[C@@H]4[C@@]5(C)Cc6c([nH]c7ccccc67)C(C)(C)[C@@H]5CC[C@]43C)[C@H]12
growth (T-47D breast): 68.3% | growth (BT-549 breast): 85.2% | growth (MDA-MB-435 melanoma): 90.3% | growth (SW-620 colon): 96.2% | growth (MCF7 breast): 74.1% | growth (HCT-116 colon): 61.5% | growth (HCC-2998 colon): 86% | growth (KM12 colon): 73.8%

CCn1cc(C2NC(=O)c3ccccc3N2)c2cccc(C)c21 (stereo not drawn)
growth (T-47D breast): 36.9% | growth (BT-549 breast): 48.7% | growth (MDA-MB-435 melanoma): -31.9% (active) | growth (SW-620 colon): 24.7% | growth (MCF7 breast): 16.9% | growth (HCT-116 colon): 7.91% (active) | growth (HCC-2998 colon): 9.07% (active) | growth (KM12 colon): 15.9%

C/C(=C(/c1ccccc1)c1ccc(OCC(O)CN2CCOCC2)cc1)c1ccccc1 (stereo not drawn)
growth (T-47D breast): 60.3% | growth (BT-549 breast): 93.3% | growth (MDA-MB-435 melanoma): 90.7% | growth (SW-620 colon): 88.6% | growth (MCF7 breast): 84.2% | growth (HCT-116 colon): 46.3% | growth (HCC-2998 colon): 102% | growth (KM12 colon): 63.6%

CCOC(=O)c1c(C)nc2c(c1N)C(=O)C(=O)N2Cc1ccc(C(F)(F)F)cc1
growth (T-47D breast): 44% | growth (BT-549 breast): 53.4% | growth (MDA-MB-435 melanoma): 6.09% (active) | growth (SW-620 colon): 35.6% | growth (MCF7 breast): 11.7% | growth (HCT-116 colon): 27.2% | growth (HCC-2998 colon): 98.1% | growth (KM12 colon): 27.8%

O=C1Nc2c(ccc(Cl)c2Cl)/C1=C/c1ccc([N+](=O)[O-])cc1
growth (T-47D breast): 85.3% | growth (BT-549 breast): 87.4% | growth (MDA-MB-435 melanoma): 93% | growth (SW-620 colon): 100% | growth (MCF7 breast): 90.4% | growth (HCT-116 colon): 76.9% | growth (KM12 colon): 110%

CN1CCN(CC#CCNC(=O)[C@]23CCC(C)(C)C[C@H]2C2=CC[C@@H]4[C@@]5(C)Cc6c([nH]c7ccccc67)C(C)(C)[C@@H]5CC[C@@]4(C)[C@]2(C)CC3)CC1
growth (T-47D breast): 94.4% | growth (BT-549 breast): 101% | growth (MDA-MB-435 melanoma): 47.2% | growth (SW-620 colon): 46.8% | growth (MCF7 breast): 32.4% | growth (HCT-116 colon): 22.5% | growth (HCC-2998 colon): 80% | growth (KM12 colon): 52.3%

Cc1ccc(C2CC(c3cccc(Nc4ccncc4)c3)=NN2c2ccccc2)cc1 (stereo not drawn)
growth (T-47D breast): -58.2% (active) | growth (BT-549 breast): 81.2% | growth (MDA-MB-435 melanoma): -89.5% (active) | growth (SW-620 colon): -62.7% (active) | growth (MCF7 breast): -92% (active) | growth (HCT-116 colon): -78% (active) | growth (HCC-2998 colon): -92.2% (active) | growth (KM12 colon): -88.3% (active)

COc1ccc(C(=O)/C=C/c2c(OC)cc(OC)cc2OC)c(OC)c1
growth (T-47D breast): 19% | growth (BT-549 breast): 12.3% | growth (MDA-MB-435 melanoma): -20.2% (active) | growth (SW-620 colon): 16.6% | growth (MCF7 breast): 21.4% | growth (HCT-116 colon): 18.2% | growth (KM12 colon): 15.6%

CCCCOc1ccc(/C=N/Nc2cc(C)nc3ccc(Cl)cc23)cc1
growth (T-47D breast): 21.5% | growth (BT-549 breast): 96.6% | growth (MDA-MB-435 melanoma): -85.2% (active) | growth (SW-620 colon): -58.3% (active) | growth (MCF7 breast): -70.8% (active) | growth (HCT-116 colon): -68% (active) | growth (KM12 colon): -76.6% (active)

Clc1ccc(N2N=C(c3cccc(Nc4ccncc4)c3)CC2c2ccc(Br)cc2)cc1 (stereo not drawn)
growth (T-47D breast): 48.7% | growth (BT-549 breast): 116% | growth (MDA-MB-435 melanoma): -83.1% (active) | growth (SW-620 colon): -68.1% (active) | growth (MCF7 breast): -51.5% (active) | growth (HCT-116 colon): 105% | growth (KM12 colon): -51% (active)

COc1ccccc1C(C[N+](=O)[O-])c1c(-c2ccccc2)[nH]c2cc(C)ccc12 (stereo not drawn)
growth (T-47D breast): 32.2% | growth (BT-549 breast): 80.1% | growth (MDA-MB-435 melanoma): 13.8% | growth (SW-620 colon): 54.6% | growth (MCF7 breast): 55.6% | growth (HCT-116 colon): 53.8% | growth (KM12 colon): 63.1%

CCN(CC)CCOC(COc1cc(C)cc(C)c1)COc1cc(C)cc(C)c1
growth (T-47D breast): 18.8% | growth (BT-549 breast): 50.9% | growth (MDA-MB-435 melanoma): 19.5% | growth (SW-620 colon): 24.1% | growth (MCF7 breast): 17.5% | growth (HCT-116 colon): 7.06% (active) | growth (KM12 colon): 31.7%

O=C(NCCc1ccccn1)OCc1nc2nc(Cl)nc(N3CCOCC3)c2[nH]1
growth (T-47D breast): 33.5% | growth (BT-549 breast): 8.16% (active) | growth (MDA-MB-435 melanoma): 11.9% | growth (SW-620 colon): -37.2% (active) | growth (MCF7 breast): 15.6% | growth (HCT-116 colon): -71.8% (active) | growth (HCC-2998 colon): 77.6% | growth (KM12 colon): 12.2%

COc1ccc(C(=O)/C=C/c2ccc(OCc3ccccc3)c(OC)c2)cc1OC
growth (T-47D breast): 47.4% | growth (BT-549 breast): 51.8% | growth (MDA-MB-435 melanoma): 61% | growth (SW-620 colon): 12.9% | growth (MCF7 breast): 22.5% | growth (HCT-116 colon): 18.2% | growth (KM12 colon): 36.5%

Nc1ccccc1NC(=O)c1ccc(CN2CCC/C(=C\c3cccc(Cl)c3)C2=O)cc1
growth (T-47D breast): 32.4% | growth (BT-549 breast): -9.32% (active) | growth (MDA-MB-435 melanoma): 3.87% (active) | growth (SW-620 colon): 23.9% | growth (MCF7 breast): 8.72% (active) | growth (HCT-116 colon): 6.06% (active) | growth (HCC-2998 colon): 12.4% | growth (KM12 colon): 4.58% (active)

FC(F)(F)c1cccc(Oc2ccc(Nc3ncnc4ccc(OCCCN5CCOCC5)cc34)cc2Cl)c1
growth (T-47D breast): 32.7% | growth (BT-549 breast): 78.9% | growth (MDA-MB-435 melanoma): 43.2% | growth (SW-620 colon): 31.7% | growth (MCF7 breast): 28.7% | growth (HCT-116 colon): 28% | growth (HCC-2998 colon): 29.3% | growth (KM12 colon): 17.1%

CCCC1C(C(=O)OCC)=C(N)Oc2cc(O)ccc21 (stereo not drawn)
growth (T-47D breast): 88.8% | growth (BT-549 breast): 94% | growth (MDA-MB-435 melanoma): 90.6% | growth (SW-620 colon): 97.1% | growth (MCF7 breast): 103% | growth (HCT-116 colon): 88.3% | growth (HCC-2998 colon): 105% | growth (KM12 colon): 98.2%

O=C(N/N=C/c1ccc(O)c(O)c1)c1sc2ccccc2c1Cl
growth (T-47D breast): 62.3% | growth (BT-549 breast): 84.4% | growth (MDA-MB-435 melanoma): 88.7% | growth (SW-620 colon): 75.2% | growth (MCF7 breast): 54.4% | growth (HCT-116 colon): 80% | growth (KM12 colon): 89%

O=c1[nH]c(=O)[nH]c(=S)[nH]1
growth (T-47D breast): 98.9% | growth (BT-549 breast): 103% | growth (MDA-MB-435 melanoma): 103% | growth (SW-620 colon): 102% | growth (MCF7 breast): 97.8% | growth (HCT-116 colon): 98.5% | growth (KM12 colon): 102%

CN1C(=O)N(C)C2NC(N/N=C/c3ccccc3)=NC21 (stereo not drawn)
growth (T-47D breast): 90.6% | growth (BT-549 breast): 100% | growth (MDA-MB-435 melanoma): 99.6% | growth (SW-620 colon): 102% | growth (MCF7 breast): 98.2% | growth (HCT-116 colon): 95.6% | growth (HCC-2998 colon): 103% | growth (KM12 colon): 108%

CCc1c(Nc2ccc(C)cc2)[nH]c(N)nc1=S
growth (T-47D breast): 90.1% | growth (BT-549 breast): 100% | growth (MDA-MB-435 melanoma): 104% | growth (SW-620 colon): 107% | growth (MCF7 breast): 91.3% | growth (HCT-116 colon): 98.3% | growth (KM12 colon): 104%

NS(=O)(=O)c1cccc(NC(=O)C(=O)C2C(=O)Nc3ccccc32)c1 (stereo not drawn)
growth (T-47D breast): 112% | growth (BT-549 breast): 109% | growth (MDA-MB-435 melanoma): 96.8% | growth (SW-620 colon): 94.5% | growth (MCF7 breast): 109% | growth (HCT-116 colon): 93.3% | growth (HCC-2998 colon): 104% | growth (KM12 colon): 103%

O=C(CSc1nc2sc3c(c2c(=O)n1Cc1ccccc1)CCCC3)N1CCN(c2ccccc2)CC1
growth (T-47D breast): 80.9% | growth (BT-549 breast): 90.1% | growth (MDA-MB-435 melanoma): 101% | growth (SW-620 colon): 102% | growth (MCF7 breast): 95.5% | growth (HCT-116 colon): 85.4% | growth (HCC-2998 colon): 103% | growth (KM12 colon): 101%

CC[N+](CC)(CCCC(C)[N+]1(Cc2ccccc2)C(C)=CC=C1C)Cc1ccccc1 (stereo not drawn)
growth (T-47D breast): 77.7% | growth (BT-549 breast): 82.9% | growth (MDA-MB-435 melanoma): 82.8% | growth (SW-620 colon): 89% | growth (MCF7 breast): 81% | growth (HCT-116 colon): 47.6% | growth (HCC-2998 colon): 80.8% | growth (KM12 colon): 81.7%

COc1ccc(-c2nc(SC)nc(N3CCOCC3)c2C#N)cc1
growth (T-47D breast): 72.9% | growth (BT-549 breast): 83.7% | growth (MDA-MB-435 melanoma): 99.3% | growth (SW-620 colon): 103% | growth (MCF7 breast): 90.6% | growth (HCT-116 colon): 103% | growth (HCC-2998 colon): 99.7% | growth (KM12 colon): 99.9%

N#Cc1c(Nc2ccccc2)nn2cc(-c3nc4ccccc4s3)c(N)nc12
growth (T-47D breast): 68.9% | growth (BT-549 breast): 67.2% | growth (MDA-MB-435 melanoma): 93.6% | growth (SW-620 colon): 72.2% | growth (MCF7 breast): 63.3% | growth (HCT-116 colon): 76.4% | growth (KM12 colon): 88.2%

COC(=O)Nc1nc2ccc(C(=O)c3cccc(I)c3)cc2[nH]1
growth (T-47D breast): 63.8% | growth (BT-549 breast): 6.76% (active) | growth (MDA-MB-435 melanoma): -35.8% (active) | growth (SW-620 colon): 21.3% | growth (MCF7 breast): 17.6% | growth (HCT-116 colon): 9.66% (active) | growth (HCC-2998 colon): 18.3% | growth (KM12 colon): 7.58% (active)

COc1ccc(-c2nc(SCC(C)C)nc(N/N=C(/C)c3ccc(OC)c(OC)c3)c2C#N)cc1
growth (T-47D breast): 54.7% | growth (BT-549 breast): 97.8% | growth (MDA-MB-435 melanoma): 87.9% | growth (SW-620 colon): 84.4% | growth (MCF7 breast): 80.6% | growth (HCT-116 colon): 96.6% | growth (HCC-2998 colon): 92.4% | growth (KM12 colon): 74%

COc1ccccc1-c1c(-c2ccc(Cl)cc2)c2cc3c(cc2[nH]c1=O)OCCO3
growth (T-47D breast): 66% | growth (BT-549 breast): 67.7% | growth (MDA-MB-435 melanoma): 65.2% | growth (SW-620 colon): 93.7% | growth (MCF7 breast): 42% | growth (HCT-116 colon): 47.7% | growth (HCC-2998 colon): 83.7% | growth (KM12 colon): 63.8%

CNC(=O)NCC1OC(n2cnc3c(NC(=O)Nc4ccccc4)ncnc32)C(O[Si](C)(C)C(C)(C)C)C1O[Si](C)(C)C(C)(C)C (stereo not drawn)
growth (T-47D breast): 13.6% | growth (BT-549 breast): 39.7% | growth (MDA-MB-435 melanoma): 25.9% | growth (SW-620 colon): 36.4% | growth (MCF7 breast): 0.294% (active) | growth (HCT-116 colon): 0.332% (active) | growth (KM12 colon): -3.66% (active)
